Source: PubChem BioAssay (several laboratories)
NR3A LBD binder: binders of NR3A ligand-binding domain, primary screen, biophysical, differential scanning fluorimetry, uHTS; hit rate 2.5% among 340,000; NR3A LBD differential scanning fluorimetry, Tm shift; 0% = protein alone, 100% = glycine-bound protein; Glutamate receptor ionotropic, NMDA 3A (GRIN3A) ligand-binding domain; AID 1259313, 2017; Tm shift relative to glycine control, % at 25 µM;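 active = melting temperature shift of at least 10% of the positive control shift, at one fixed dose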
AI-2 QS modul: Vibrio harveyi AI-2 quorum sensing modulators, primary screen, JMH597 strain, luminescence/OD600 ratio. Vibrio harveyi JMH597 AI-2 luminescence/OD600 ratio, 9 h; hits give low values; strain lacks LuxN and CqsS sensors; 0 = neutral-control median. activity change, % at 7.5 µM. hit rate 0.4% among 300,000. AID 2094, 2009; in the data active = activity change below about -75%, passing the limit was not always enough;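 note: luminescence divided by OD600 gain over 9 h not by final OD600 alone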
Cardio protect: cardioprotection against H2O2-induced cell death, primary screen, uHTS, H9c2 cells, ATPLite luminescence. hit rate 0.63% among 360,000. protection from H2O2 cell death, % at 20 µM. H9c2 cardiomyocytes, H2O2 injury protection, 2 h. AID 588492, 2011;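 active = compounds giving at least 50% protection of heart cells from peroxide-induced death in the single-dose screen, raw or plate-pattern-corrected value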;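 note: 0% = DMSO wells with peroxide and 100% = DMSO wells without peroxide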
SUMO Mot1 rescue: yeast Mot1-301 growth rescue at high temperature, primary screen, SUMOylation pathway inhibitor project, S. cerevisiae, ATP luminescence, 38.5C | S. cerevisiae Mot1-301 growth rescue; percent above DMSO median, 100 means doubled | growth rescue, % at 18.8 µM | hit rate 1% among 320,000;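 active = every valid replicate shows activation above 250% relative to neutral control wells; inactive = the rest, any valid replicate at or below 250%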;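 note: OY570 slx delta 5 strain wells were the positive control but not used for scaling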
NTR1 agonist: agonists of human NTR1, primary screen, imaging, U2OS cells, beta-arrestin-GFP, high content; activation, % at 20 µM; AID 493036, 2011; hit rate 0.17% among 330,000; Neurotensin receptor type 1 (Homo sapiens), P30989; NTR1-U2OS beta-arrestin-GFP spot imaging, agonist mode;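 active = activation at or above 40% of the spot to cytoplasm intensity ratio, with at least 20 cells analyzed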;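 note: 0% = DMSO without peptide and 100% = 100 nM NTR1 peptide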
Target sequence (P30989 whole entry, looked up): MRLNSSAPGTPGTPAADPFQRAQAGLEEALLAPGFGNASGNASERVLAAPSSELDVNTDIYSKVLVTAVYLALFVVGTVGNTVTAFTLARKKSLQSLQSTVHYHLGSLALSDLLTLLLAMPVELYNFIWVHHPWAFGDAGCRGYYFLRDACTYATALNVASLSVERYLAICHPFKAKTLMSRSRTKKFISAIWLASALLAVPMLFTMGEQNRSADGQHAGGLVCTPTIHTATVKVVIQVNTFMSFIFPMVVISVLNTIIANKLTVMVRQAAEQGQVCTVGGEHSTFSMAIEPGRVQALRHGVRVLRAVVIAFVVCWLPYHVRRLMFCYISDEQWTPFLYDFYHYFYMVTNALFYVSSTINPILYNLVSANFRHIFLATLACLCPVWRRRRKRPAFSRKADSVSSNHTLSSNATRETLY
AHR activator: AHR activators, primary screen, cell-based, luminescence, luciferase reporter, human. Aryl hydrocarbon receptor (Homo sapiens), P35869. AHR-responsive luciferase reporter cells. activation, % at 5 µM. hit rate 2.5% among 320,000. AID 2796, 2010; in the data active = activation above about 47%;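 note: 0% = vehicle wells and 100% = reference agonist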
* marks the source's active call; other numbers are inactive results; nt = no result shown. Shown are actives, neighbours in structure and some others; about 6.2% of the full set was active somewhere.

SMILES	NR3A LBD binder	AI-2 QS modul	Cardio protect	SUMO Mot1 rescue	NTR1 agonist	AHR activator
C(=C/c1nccc2c1[nH]c1ccccc12)/c1ccc2c(c1)OCO2	13*	28	6	-22	nt	nt
COc1ccc(-c2cc(=O)[nH][nH]2)cc1OC	13*	28	-8	-15	0	1
O=C1Cc2cc([N+](=O)[O-])ccc2N1c1c(Cl)cccc1Cl	3	20	-8	14	3	-1
O/N=C(\c1ccc(Cl)cc1)c1ncc(C(F)(F)F)cc1Cl	-4	15	-7	4	2	79*
O=c1[nH]c(/C=C/c2ccccn2)nc2ccccc12	3	14	36	-13	-1	15
CCCCC(=O)OCC(=O)N1N=C(c2c[nH]c3ccccc23)C(O)C1c1ccc(OC)cc1 (stereo unspecified)	30*	33	-7	3	22	9
O=C(CSc1nnc(-c2ccc(O)cc2)o1)Nc1ccccc1Br	2	31	-3	-12	2	4
Cc1nc(NCCc2ccc(S(N)(=O)=O)cc2)c2c(C)c(C)sc2n1	2	13	-20	0	1	0
Cc1ccccc1-c1cc2nc(NCc3ccccc3F)n(C)c(=O)c2s1	nt	nt	-16	nt	nt	nt
CCCCCCCC(=O)N/N=C/c1ccc([N+](=O)[O-])o1	-1	-132*	-10	-5	2	1
Cc1cc(-c2ccc([N+](=O)[O-])cc2)cc(C)n1	0	nt	-6	nt	nt	nt
COc1ccc2c(-c3cccnc3)cc(=O)[nH]c2c1	0	13	-4	-8	-2	78*
COC(=O)c1ccc(NC(=O)CSc2nc3[nH]ncc3c(=O)[nH]2)cc1	14*	4	3	14	0	16
CC1CCCN(c2nc(-c3cccnc3)nc3scc(-c4ccccc4)c23)C1 (stereo unspecified)	12*	-1	-4	-1	7	26
Cc1ccc(S(=O)(=O)NNC(=O)CCC(=O)Nc2ccc(C)c(C)c2)cc1	0	21	-5	350*	0	15
O=C(CCn1c(=O)c2cccn2c2cccnc21)NCc1cccc(Cl)c1	10*	2	4	-8	0	0
COc1ccc(CN(C)C(c2ccccc2)c2nnnn2-c2ccccc2C)c(OC)c1C (stereo unspecified)	15*	5	-22	44	4	8
COc1cc(C(=O)NCC(=O)N/N=C/c2ccc(-c3ccc([N+](=O)[O-])cc3)o2)cc(OC)c1OC	14*	15	22	6	-3	-2
CC1CCCN(C(=O)c2ccc3c(c2)OCO3)C1 (stereo unspecified)	-1	36	-2	-6	0	-1
O=C(COc1ccc(Br)cc1)NCCNC(=O)c1ccccn1	0	6	-4	0	3	-1
CCn1cc(C(=O)NCc2cccc(F)c2)c(=O)c2cc(F)c(N3CCN(C(=O)c4ccco4)CC3)cc21	-18	12	55*	-9	10	-2
Cc1ccc(S(=O)(=O)N2CCOC2CNC(=O)C(=O)NCc2ccccn2)cc1 (stereo unspecified)	7	11	-4	27	1	-1
COc1ccc(N(C)S(=O)(=O)c2ccc3c(c2)NC(=O)CO3)c(OC)c1	-2	12	1	nt	-1	2
C#Cc1cccc(NC(=O)c2ccc3c(c2)C(=O)N(Cc2cccnc2)C3=O)c1	-5	7	11	4	8	57*
Cc1cc(C(=O)Nc2ccc3c(c2)OCO3)no1	-3	16	-9	-1	0	58*
SMILES	NR3A LBD binder	AI-2 QS modul	Cardio protect	SUMO Mot1 rescue	NTR1 agonist	AHR activator
CCOC(=O)N1CCN(C(=O)c2c[nH]c3ccc(S(=O)(=O)N(C)c4ccc(OCC)cc4)cc3c2=O)CC1	-1	9	-2	-18	0	3
CCOc1ncccc1C(=O)Nc1ccc(F)c(F)c1	1	13	4	-5	-1	60*
Cc1ccc(C(=O)N/N=C\c2ccc(-c3ccc([N+](=O)[O-])cc3)o2)cn1	-2	28	12	-5	0	13
CCOC(=O)N1CCN(C(=O)CS(=O)Cc2nc(-c3ccc(OC)c(OC)c3)oc2C)CC1 (stereo unspecified)	0	2	2	-6	-1	4
COc1ccc(C(C(=O)NCc2ccccc2)N(Cc2ccco2)C(=O)c2snc(C(N)=O)c2N)cc1 (stereo unspecified)	1	25	80*	-12	3	2
Cc1cccc(C)c1C(O)c1ncc(-c2ccc(F)cc2)[nH]1 (stereo unspecified)	nt	nt	-10	nt	nt	nt
O=C1NC(=O)C(Cc2c[nH]c3ccccc23)N1 (stereo unspecified)	-1	19	5	22	0	1
Cc1cc(C)n(-c2nc(C)nc3c2cnn3-c2ccccc2)n1	1	13	-9	3	4	49*
COC(=O)N/N=C\c1ccc(OC/C=C/c2ccccc2)cc1	-3	37	-6	-6	1	nt
O=C(Nc1ccc2c(c1)OCO2)c1cc(Cl)ccn1	-1	nt	-12	32	-1	67*
COC(=O)c1ccc(CN(c2ccc(C(=O)O)c(O)c2)S(=O)(=O)c2ccc(Cl)c([N+](=O)[O-])c2)cc1	22*	28	-17	-35	nt	0
O=C(N/N=C/c1ccccn1)c1cccc([N+](=O)[O-])c1	-1	43	61*	18	3	2
Oc1ccc(N=Cc2ccc(OCc3ccccc3)cc2)cc1	10*	22	-23	nt	2	1
C[C@H](CO)N1C[C@H](C)[C@@H](CN(C)S(=O)(=O)c2ccc(F)cc2)Oc2c(NC(=O)Nc3ccc(C(F)(F)F)cc3)cccc2C1=O	20*	nt	1	-20	14	-1
CC(=O)c1cccc(NC(=O)C(C)OC(=O)CCc2nc3ccccc3c(=O)[nH]2)c1 (stereo unspecified)	-1	nt	52*	18	0	2
O=C(COC(=O)Cn1[nH]c(=O)c2ccccc2c1=O)NNC(=O)c1ccccc1	2	nt	93*	-1	3	-2
COc1ccc2nc(C)cc(N3CCN(S(=O)(=O)c4ccccc4F)CC3)c2c1	-2	nt	24	9	3	-3
Cc1ccc(NC2CCCN(C(=O)c3cccnc3)C2)cc1C (stereo unspecified)	3	23	4	2	-1	48*
O=C(NCc1ccccn1)c1cc(-c2ccccc2)nc2ccccc12	-2	16	-3	2	6	18
O=C(Nc1ccnn1C1CCN(CCCc2ccccc2)CC1)c1cccc(F)c1	0	12	-6	8	0	-2
CCN(CCCNC(=O)C1c2ccccc2C(=O)N(CCOC)C1c1ccc(F)cc1)Cc1ccccc1 (stereo unspecified)	-1	6	6	-1	-1	0
CCCC(=NCc1ccccc1)C1=C(O)C(C(=O)OC)C(C)(C)CC1=O (stereo unspecified)	1	12	8	39	0	4
Cc1ccc(-n2nnnc2CNC(=O)c2ccc(Br)o2)cc1C	-6	8	4	-6	0	10
